Screening results: PubChem, National Center for Advancing Translational Sciences (NCATS)
Compounds with a hit are over-represented: about 1.9% of the library has one in this group of screens.
PINK1 modulator – changes PINK1 expression; PINK1 immunofluorescence, high-content cytometry, 24 h; Potency, µM (top dose mostly 76.6 µM), inactives show at the highest dose activation (PINK1 increase), hits mostly activators; actives 0.2% (n = 410,000); active means well fitted activation curve with a large enough effect; inconclusive means small, poorly fitted or top-dose-only effect; cell line not stated here; further: potency means the concentration at half of the fitted maximal effect; % of control where 0% means no effect; nearly all actives have a fitted effect of over 65% in size
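Decision-based qHTS: stable cells, 24 h exposure to five compound concentrations, CCCP as control. Fixed cells stained for PINK1 plus nuclear, mitochondrial and cell markers, cytometer read.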
ClpP mod – qHTS Assay for Activators of ClpP. ATP-dependent Clp protease proteolytic subunit (Bacillus subtilis (strain 168)), P80244. purified B. subtilis ClpP, FRET peptide cleavage, 20 min. Potency, µM (series often up to 57.5 µM), for inactives: at the highest dose activity change, negative = active. actives 1.9% (n = 340,000). AID 651965, 2013; active means well fitted falling curve with a large enough effect; inconclusive means small, poorly fitted or top-dose-only effect; inactive means no such curve, though single readings can be large or run the other way; further: potency means the concentration at half of the fitted maximal effect; the source files actives as falling curves though it sought activators and does not explain the sign; nearly all actives have a fitted effect of over 65% in size
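FRET quenching reversal measured ClpP activation: 10 microg/mL B. subtilis ClpP at pH 8 with the FRET-FV decapeptide, read at 430 nm after 320 nm excitation. The 20-min minus 0-min signal was scaled between DMSO/no-enzyme wells and ADEP (5.8 microM final).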
Menin MLL FP TR – menin-MLL binding inhibition, Texas Red mutant peptide | O00255 | Menin + Texas Red MLL mutant peptide, fluorescence polarization | Potency, µM (highest dose often 61.6 µM), inactives show at the highest dose FP activity change, negative = inhibition, actives largely listed as inhibitors | actives 0.23% (n = 270,000) | AID 1768; active means well fitted inhibition curve with a large enough effect in the polarisation, with a control signal flat, not every such curve was filed as active; inconclusive means small, poorly fitted or top-dose-only effect, or effect the other way, or a change in a side signal; inactive means no such curve, though single readings can be large or run the other way; the % refers to the polarisation; further: potency means the concentration at half of the fitted maximal effect; % of control where 0% means no effect
MLL CXXC-DNA inh – blocks binding of human MLL CXXC domain to DNA; actives 0.037% (n = 290,000); MLL-CXXC / FITC-HOXA9 DNA fluorescence polarization; Potency, µM (series often up to 115 µM), without a hit: at the top dose activity change, negative = inhibition, hits mostly inhibitors; AID 2662; active means well fitted inhibition curve with a large enough effect in the polarisation, with a control signal flat, not every such curve was filed as active; inconclusive means small, poorly fitted or top-dose-only effect, or effect the other way, or a change in a side signal; inactive means no such curve, though single readings can be large or run the other way; the % refers to the polarisation; further: potency means the concentration at half of the fitted maximal effect
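Steps: dispense CXXC domain solution (7 uM) → pin compounds or unlabeled HOX-A9 DNA control → 5 min ambient → add FLSN-HOX-A9 solution (50 nM) → spin → 30 min ambient → fluorescence polarization. Tris pH 7.5/NaCl/DTT/BSA buffer.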
Menin MLL FP FL – displaces fluorescein MLL peptide from human menin | 290,000 tested, under 10 active | AID 1766 | Fluorescence polarization, fluorescein-MLL peptide displacement from menin | FP activity change, % at 61.4 µM; active means well fitted curve in the direction sought with a large enough effect in the polarisation, not every such curve was filed as active; inconclusive means small, poorly fitted or top-dose-only effect, or effect the other way, or a change in a side signal; inactive means no such curve, though single readings can be large or run the other way; the % refers to the polarisation; further: % of control where 0% means no effect
Epigenetic reg – epigenetic control regulation, reporter derepression; murine LDR cells, GFP reporter derepression, 30 h; actives 0.2% (n = 280,000); AID 1865; Potency, µM (top dose mostly 53.9 µM), without a hit: top-dose GFP activation, actives largely listed as activators; active means well fitted activation curve with a large enough effect; inconclusive means small, poorly fitted or top-dose-only effect; further: potency means the concentration at half of the fitted maximal effect; % of control where 0% means no effect; nearly all actives have a fitted effect of over 60% in size
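In this reporter-derepression format, murine cells bearing a silenced integrated CMV-GFP locus incubate with test compound (30 h, 37 C), then are washed and imaged; fluorescent objects of 20–120 um count as induced cells.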
* marks the source's active call; other numbers are inactive results; [ ] = another dose, or the depositor's remark.

`CCCCCCCCCCCCOCCOCCOCCOCCOCCOCCOCCOCCOCCO` gave Menin MLL FP TR inconclusive, MLL CXXC-DNA inh 3% and Menin MLL FP FL -1.
For Nc1c(C(=O)NCc2ccco2)c2nc3ccccc3nc2n1Cc1ccccc1 the results were PINK1 modulator 8%, ClpP mod 4%, Menin MLL FP TR inconclusive, MLL CXXC-DNA inh 1%, Menin MLL FP FL 7 and Epigenetic reg inconclusive.
`C=CCc1c(C)nc(C)nc1N/N=C/c1ccc(N(C)C)cc1` gave PINK1 modulator 0%, ClpP mod 20µM*, Menin MLL FP TR 1%, MLL CXXC-DNA inh 3%, Menin MLL FP FL 2 and Epigenetic reg -3%.
COc1cc(=O)n2c(c1C(=O)N(C)Cc1nonc1C)CCN(C(=O)C1C(C)(C)C1(C)C)CC2 was read as PINK1 modulator 0%.
`O=c1[nH]c(O)c(/C=C2\C=Nc3ccc(OCc4ccccc4)cc32)c(=O)[nH]1` gave PINK1 modulator 32µM*, Menin MLL FP TR inconclusive, MLL CXXC-DNA inh -12% and Menin MLL FP FL inconclusive.
`COc1ccc(C2=C(C(C)=O)Sc3nnc(-c4ccc(Cl)cc4)n3N2C(C)=O)cc1OC` gave PINK1 modulator 2%, ClpP mod inconclusive and Epigenetic reg 1%.
`O=C(CN1CCCCC1)NCC(=O)Nc1ccc(Br)cc1C(=O)c1ccccc1` gave PINK1 modulator -2%, ClpP mod -2%, Menin MLL FP TR -13%, MLL CXXC-DNA inh 0%, Menin MLL FP FL 2 and Epigenetic reg -1%.
Screening Cc1ccc2oc(=O)c(-c3nc4ccc(C)cc4[nH]3)cc2c1 returned PINK1 modulator 11%, ClpP mod -3% and Epigenetic reg 16µM*.
Screening c1ccc2c(CN3CCCCCCC3)c[nH]c2c1 returned PINK1 modulator 0%, ClpP mod 28µM*, Menin MLL FP TR 9%, MLL CXXC-DNA inh 14%, Menin MLL FP FL 3 and Epigenetic reg -1%.
`COc1ccc2c(c1)CCC1C2CC[C@@]2(C)C1CC[C@@H]2NCCCCCCN1C(=O)C=CC1=O` (some centres undefined) gave Menin MLL FP TR -9%, MLL CXXC-DNA inh 5%, Menin MLL FP FL 5 and Epigenetic reg 6%.
For O=C(Nc1ccc2ccccc2c1)c1nn(C23CC4CC(CC(C4)C2)C3)cc1Br the results were PINK1 modulator -1%[38.3 µM], ClpP mod 20µM*, MLL CXXC-DNA inh 3% and Epigenetic reg 0%.
For C[C@@H]1O[C@@H](O[C@H]2CC[C@@H](O[C@H]3[C@H](O)C[C@H](c4ccc5c(c4O)C(=O)C4=C(C5=O)[C@@]5(O)C(=O)C[C@](C)(O[C@H]6CC[C@H](O[C@H]7C=CC(=O)[C@H](C)O7)[C@H](C)O6)C[C@@]5(O)C=C4)O[C@@H]3C)O[C@H]2C)C=CC1=O the results were Menin MLL FP TR inconclusive and Menin MLL FP FL -6.
`CCOC(=O)c1c(NC(=O)c2c(N)n(CCCOC)c3nc4ccccc4nc23)sc2c1CCCC2` gave ClpP mod -10%, Menin MLL FP TR inconclusive, MLL CXXC-DNA inh 10%, Menin MLL FP FL inconclusive and Epigenetic reg 4%.
`Nc1ccc2c3c(cccc13)CC2` gave PINK1 modulator 7%, ClpP mod 14µM*, Menin MLL FP TR inconclusive, MLL CXXC-DNA inh -11%, Menin MLL FP FL inconclusive and Epigenetic reg inconclusive.
CC(C)CCOC(=O)c1c(N)n(CC2CCCO2)c2nc3ccccc3nc12 (centres undefined) was read as PINK1 modulator -1%, ClpP mod 28µM*, Menin MLL FP TR 16%, MLL CXXC-DNA inh -10%, Menin MLL FP FL 1 and Epigenetic reg -1%.
`CCC(=O)Oc1ccc2c(c1)CCC1C2CC[C@]2(C)C(OC(=O)CC)CCC12` (some centres undefined) gave Menin MLL FP TR inconclusive, Menin MLL FP FL 1 and Epigenetic reg -4%.
`NC(=O)c1cc([N+](=O)[O-])cc([N+](=O)[O-])c1` gave PINK1 modulator 0%, ClpP mod 1%, Menin MLL FP TR -4%, MLL CXXC-DNA inh 9%, Menin MLL FP FL 1 and Epigenetic reg -2%.
